Experimental findings from PubChem BioAssay (NCATS) are described below.

Results filed as inconclusive are left out. A number with no mark means an inactive call. The call rests on the fitted dose curve; in most records, active means well fitted curve in the direction sought with a large enough effect; inconclusive means small, poorly fitted or top-dose-only effect, or another doubt; inactive means no such curve, though single readings can be large or run the other way.

The test can be described thus: KB-8-5-11 P-gp reporter qHTS against the NCATS DSHEA and TCM libraries (AID 1919977). Further: 0% is about no effect. The settings on record: KB-8-5-11 cells; series mostly up to 26.1 µM; activity change, negative = inhibition: at the top concentration. The source says: Assay Development and Screening Technology Laboratory (ADST)
National Center for Advancing Translational Sciences (NCATS), Rockville, MD
National Institute of Health (NIH), Bethesda, Maryland
Dietary Supplements and Natural Products have minor oversight of their safety and efficacy. We assembled a collection of Dietary Supplements and Natural Products (DSNP) as well as Traditional Chinese Medicinal (TCM) Plant extracts, which were screened against an in vitro panel of assays, including a liver cytochrome p450 enzyme panel, CAR/PXR signaling pathways, and P-gp transporter assays, to assess their activity. This pipeline facilitated the interrogation of Natural Product-Drug Interaction (NaPDI) through prominent metabolizing pathways. In addition, we compared the activity profiles of the DSNP/TCM substances with those of an approved drug collection. Many of the approved drugs have well-annotated mechanisms of action (MOA) while the MOAs for most of the DSNP and TCM samples remain unknown. Based on the premise that compounds with similar activity profiles tend to share similar targets or MOA, we clustered the library activity profiles to identify overlap with the NCATS Pharmaceutical Collection to predict the MOAs of the DSNP/TCM substances. Overall, we highlight four significant bioactivity profiles (measured by p-values) as examples of this prediction. To assess broad cytotoxicity, we employed screening against a HepG2 cell line. In addition, transporter-mediated drug interactions are utilized in the characterization of DDIs using a P-glycoprotein (P-gp) assays. To profile potential P-gp activity, a differential cell viability was measured against two cell lines: a parental KB-3-1 human cervical adenocarcinoma cell line and the drug-resistant subline KB-8-5-11 that overexpresses P-gp.
To this end, we profiled both collections for potential CAR and/or PXR activity, employing a previously published 1536-well qHTS assay.
[1] Lee TD, et al. A High-Throughput Screen of a Library of Therapeutics Identifies Cytotoxic Substrates of P-glycoprotein. Mol Pharmacol. Nov 2019;96(5):629-640. doi:10.1124/mol.119.115964
PROTOCOL TABLE (as described by Inglese J, Shamu CE and Guy RK. 2007)
SEQUENCE No. (e.g., 1, 2, 3, etc.); PARAMETER (e.g., Cells, Incubation, Reagent, etc.); VALUE; DESCRIPTION.
1; Cells; 5 uL; KB-8-5-11 cells, white solid-bottom tissue treated Greiner plate.
2; Incubation; 4 hrs; 37C, 95% humidity, 5% CO2.
3; Compounds and control; 23 nL; Kalypsis pin tool (Wako USA) equipped with a 1536-well pin head to transfer to the assay plates.
4; Incubation; 72 hrs; 37C, 95% humidity, 5% CO2.
5; Reagent; 2.5 uL; CellTiter-Glo.
6; Centrifuge; 1000 RPM; 15 seconds.
7; Incubation; 30 min; room temperature.
8; Read; Luminescence; ViewLux plate reader.
NOTES (numbers refer to Sequence numbers above)
1. P-gp-overexpressing subline KB-8-5-11 were maintained in DMEM (Thermofisher catalog #11965) with 10% FBS and 1% penicillin/streptomycin at 37C in 5% CO2. For KB-8-5-11 cells, colchicine was added to the medium at a concentration of 100 ng/ml (after initial cell attachment). For the screen, assay medium was identical to culture medium except for KB-8-5-11, where colchicine was excluded from the medium. Briefly, 5 uL of cells at 1 x 10^5 cells/mL (500 cells/well) were dispensed into a 1536-well white solid-bottom tissue treated plate (Greiner Bio-One) using a Multidrop Combi dispenser.
2. Plates were incubated at 37C, 95% humidity, 5% CO2 for ~4 hours to allow for cell attachment.
3. Compounds and intraplate control (Bortezomib; final concentration range 228 pM - 7.5 uM) were transferred (16 nL) via pintool (Wako Automation), for a final concentration of 15.6 nM - 30.0 uM (most substances).
4. Plates were incubated for ~72 hours at 37C, 95% humidity, 5% CO2.
5. Plates were then dispensed with 2.5 uL of CellTiter-Glo.
6. The assay plates were centrifuged for 15 seconds at 1,000 RPM's.
7. The plates were incubated for 30-minute at room temperature.
8. […]
For orientation: In qHTS, concentration-response curves come from the screen itself.
Take `O=C(/C=C/c1ccc(O)c(O)c1)O[C@@H]1C[C@](O)(C(=O)O)C[C@@H](O)[C@H]1O`: the “activity change, negative = inhibition” value was 6.66%.

In the case of `O=c1c(-c2ccc(O)cc2)coc2cc(O[C@@H]3O[C@H](CO)[C@H](O)[C@H](O)[C@H]3O)ccc12`, the “activity change, negative = inhibition” value is 6.43%.

As to `Cc1ncc(C[n+]2csc(CCO)c2C)c(N)n1`, the “activity change, negative = inhibition” value was 13.3%.

In the case of `CC1=CCC(=C(C)C)CC1`, the “activity change, negative = inhibition” value is -6.75% [at 44.5 µM].

Turning to `COc1ccc(-c2coc3cc(O)ccc3c2=O)cc1`, the “activity change, negative = inhibition” value is -8.89%.

`O=C(O)c1ccccc1`: the “activity change, negative = inhibition” value is -9.32%.

On to `O=C1c2c(O)cccc2[C@@H]([C@@H]2O[C@H](CO)[C@@H](O)[C@H](O)[C@H]2O)c2cc(CO)cc(O)c21`, for which the “activity change, negative = inhibition” value was -3.41%.

For the compound `CCCCCC(=O)CC`, the “activity change, negative = inhibition” value was -1.5% [at 79.1 µM].

Regarding `C[N+](C)(C)CCO`, the “activity change, negative = inhibition” value is -2.62%.

Regarding `O=c1cc(-c2ccc(O)cc2)oc2cc(O)cc(O)c12`, the “activity change, negative = inhibition” value is -8.58%.

Consider `CCCCCCCCCCCC(=O)OCC(O)CO` (stereo unspecified), for which the “activity change, negative = inhibition” value was -5.44%.

Regarding `CCCCCCCC(=O)O`, the “activity change, negative = inhibition” value is -6.49%.

With `CCCCCCCCCC=O`, the “activity change, negative = inhibition” value was -9.33% [at 44.5 µM].

As for `C=C1C[C@@]23CC[C@H]4[C@@](C)(CCC[C@@]4(C)C(=O)OC4OC(CO)C(O)C(O)C4O)[C@@H]2CC[C@]1(OC1OC(CO)C(O)C(O)C1OC1OC(CO)C(O)C(O)C1O)C3` (stereo partly specified), the “activity change, negative = inhibition” value is 12.9%.

Consider `O=C(/C=C/c1ccc(O)c(O)c1)OC(Cc1ccc(O)c(O)c1)C(=O)O` (stereo unspecified), for which the “activity change, negative = inhibition” value was -3.13%.

With `CC(C)(CO)[C@@H](O)C(=O)NCCC(=O)O`, the “activity change, negative = inhibition” value was 15.9%.

Regarding `C[C@@]12C[C@@]3(O)O[C@@H](O1)[C@]1(COC(=O)c4ccccc4)[C@@H]3C[C@@]12O[C@@H]1O[C@H](CO)[C@@H](O)[C@H](O)[C@@H]1O`, the “activity change, negative = inhibition” value is -0.948%.

On to `C=CC(=C)CCC=C(C)C`, for which the “activity change, negative = inhibition” value was -5.04%.

For `C=C(C)[C@@H]1CC=C(C=O)CC1`, the “activity change, negative = inhibition” value was -5.92% [at 44.5 µM].

For `C=C/C(C)=C/C/C=C(\C)CCC=C(C)C`, the “activity change, negative = inhibition” value is -14.8% [at 44.5 µM].

Consider `CCCCCCCCCC(=O)O`, for which the “activity change, negative = inhibition” value was -12.2%.

Consider `C=C(CO)C(=O)O[C@H]1CC(=C)[C@@H]2C[C@H](O)C(=C)[C@@H]2[C@H]2OC(=O)C(=C)[C@@H]21`, for which the “activity change, negative = inhibition” value was -2.08%.

For the compound `COc1ccc(C(C)=O)c(O)c1`, the “activity change, negative = inhibition” value was -4.65%.

For the compound `CC(C)c1ccc(C=O)cc1`, the “activity change, negative = inhibition” value was -4.27% [at 44.5 µM].

For the compound `CC(C)=CCC(O)/C(C)=C/CO[C@@H]1O[C@H](CO)[C@@H](O)[C@H](O)[C@H]1O` (stereo partly specified), the “activity change, negative = inhibition” value was 14.7%.

`CC1=CCC(O)(C(C)C)CC1` (stereo unspecified): the “activity change, negative = inhibition” value is -4.67% [at 44.5 µM].

As for `O=C(O)/C=C/c1ccc(O)c(O)c1`, the “activity change, negative = inhibition” value is 14.2%.

As to `C=C(C)[C@H]1CC=C(CO)CC1`, the “activity change, negative = inhibition” value was -8.28%.

As to `O=C(O)/C=C/c1ccccc1`, the “activity change, negative = inhibition” value was -1.16% [at 44.5 µM].

Consider `CC(=O)C1=C(O)C=C2Oc3c(C(C)=O)c(O)c(C)c(O)c3[C@]2(C)C1=O`, for which the “activity change, negative = inhibition” value was 10.8%.

`O=c1cc(-c2ccc(O)c(O)c2)oc2cc(O)cc(O)c12`: the “activity change, negative = inhibition” value was -19.7%.

As for `CC(=O)O[C@@H]1C[C@@H](C)[C@](O)(CCC2=CC(=O)OC2)[C@@]2(C)CCCC(C)(C)C12` (stereo partly specified), the “activity change, negative = inhibition” value is -9.32%.

Regarding `CCCCCCCCCCCCCC(=O)OCC(O)CO` (stereo unspecified), the “activity change, negative = inhibition” value is -12.8% [at 44.5 µM].

Take `Cc1cc2nc3c(=O)[nH]c(=O)nc-3n(CC(O)C(O)C(O)CO)c2cc1C` (stereo unspecified): the “activity change, negative = inhibition” value was -7.39%.

`COc1cc(O)c2c(c1)C(=O)c1cc(C)cc(O)c1C2=O`: the “activity change, negative = inhibition” value was -13.3%.

On to `CC(=O)OC/C=C/c1ccccc1`, for which the “activity change, negative = inhibition” value is -10.9% [at 44.5 µM].
